Reference: PubChem BioAssay (NCATS)
Records with an inconclusive call do not appear. Where a call stands in place of a potency, no number is given. The source made the active and inactive calls. Unless noted, calls follow the shape of the dose curve; as a rule, active = well fitted inhibition curve with a large enough effect; inconclusive = small, poorly fitted or top-dose-only effect; inactive = no such curve, though single readings can be large or run the other way.

test system: not listed separately; experiment: NS1 protein of Zika virus - qHTS assay to identify small molecule inhibitors in human HEK 293 cells (AID 1347053); settings: HEK293 ZIKV MR766 infection, NS1 TR-FRET, 24 h; series mostly up to 46.1 µM; also: nearly all actives have a fitted effect of over 55% in size
Summary of the method: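 Read-out is a two-antibody TR-FRET for ZIKV NS1, normalized between uninfected cells and infected cells. Compound added 1 h before MR766 infection at MOI 0.5; human HEK 293 cells incubated 24 h, 37 C.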

Compound	Potency
O=C(O)C1=CCCNC1	inactive
CC(C)C[C@H](NC(=O)[C@H](O)[C@H](N)Cc1ccccc1)C(=O)O	inactive
Cc1nc2n(c(=O)c1CCN1CCC(c3noc4cc(F)ccc34)CC1)CCCC2O (stereo unspecified)	inactive
CC1CNCCN1S(=O)(=O)c1cccc2cnccc12 (stereo unspecified)	inactive
O=C(O)C1CCNCC1	inactive
NCCCCN	inactive
NC1(C(=O)O)CC1	inactive
CN1CC(O)C(O)C(O)C1CO (stereo unspecified)	inactive
CCCCCCCCCC(=O)NC(CN1CCOCC1)[C@H](O)c1ccccc1 (stereo partly specified)	inactive
CCCCCCN(CCCCCC)C(=O)Cc1c(-c2ccc(F)cc2)[nH]c2ccccc12	inactive
O=c1[nH]c2cc(Cl)ccc2c(O)c1-c1ccc(Oc2ccccc2)cc1	inactive
Cc1cccc(C(=O)NCN2CCN(c3ccccc3C#N)CC2)c1	inactive
O=c1[nH]c2ccccc2c2ccccc12	inactive
Cc1cc(Cn2cnc3c2C[C@@H](C(=O)O)N(C(=O)C(c2ccccc2)c2ccccc2)C3)ccc1N	inactive
NCCCNCCCCNCCCN	inactive
CC(C)[C@@H]1CC[C@@H](C)C[C@@H]1P(=O)(c1ccccc1)c1ccccc1	inactive
CCN(CC)CCOC(=O)c1cc(Cl)c(N)cc1OC	inactive
[N-]=[N+]=Nc1ccc(C(=O)CSC[C@H](NC(=O)CC[C@H](N)C(=O)O)C(=O)NCC(=O)O)cc1	inactive
Cc1ccccc1/C=C/C1=NCCN1	inactive

Compound	Potency
NC(N)=NC(N)=Nc1ccccc1	inactive
Cn1c(=O)c2c(nc(/C=C/c3cccc(Cl)c3)n2C)n(C)c1=O	inactive
Nc1ncnc2c1nc(Sc1ccc(Cl)cc1)n2[C@H]1OC2COP(=O)(O)O[C@@H]2C1O (stereo partly specified)	inactive
N[C@@H](Cc1ccc(O)c(I)c1)C(=O)O	inactive
CC(=O)NNC(=O)N1Cc2ccccc2Oc2ccc(Cl)cc21	inactive
NCC(O)c1ccc(O)c(O)c1 (stereo unspecified)	inactive
c1ccc(C2CN3CCSC3=N2)cc1 (stereo unspecified)	inactive
Cc1cc2c(cc1Cl)N(C(=O)Nc1ccnc3ccccc13)CC2	inactive
NCCNS(=O)(=O)c1cccc2c(Cl)cccc12	inactive
NC(N)=N[C@@H](CCC(=O)O)C(=O)O	inactive
O=C(OCCN1CCOCC1)C1(c2ccccc2)CCCCC1	inactive
CN(C)CCCc1cc(C(=O)Nc2ccc(-c3ccncc3)cc2)ccc1O	inactive
CC(=O)[C@H]1CCC2C3CC=C4C[C@@H](OS(=O)(=O)O)CC[C@]4(C)C3CC[C@@]21C (stereo partly specified)	inactive
N[C@H](C(=O)O)[C@H]1C[C@@H]1C(=O)O	inactive
Nc1ncnc2c1ncn2C1CCCO1 (stereo unspecified)	inactive
CNCCNS(=O)(=O)c1cccc2cnccc12	inactive
CSC(N)=NCCC[C@H](N)C(=O)O	inactive
CC(C)NC[C@H](O)COc1ccc(CC(N)=O)cc1	inactive
CSc1nc(N)c2ncn([C@@H]3O[C@H](COP(=O)(O)OP(=O)(O)O)C(O)[C@H]3O)c2n1 (stereo partly specified)	inactive

target: Tyrosine-protein phosphatase non-receptor type substrate 1 (Homo sapiens) + Leukocyte surface antigen CD47 (Homo sapiens) (UniProt P78324+Q08722); experiment: CD47-SIRPalpha protein protein interaction - LANCE assay qHTS validation (AID 1347057; active = well fitted curve in the direction sought with a large enough effect in the signal ratio, with a control signal flat, not every such curve was filed as active; the % refers to the signal ratio); settings: Recombinant CD47-His / biotin-SIRPalpha, TR-FRET ratio; series mostly up to 38.3 µM
Summary of the method: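 Inhibition of soluble CD47/SIRPalpha ectodomain association by titrated compounds, measured as 665/615 nm time-resolved FRET ratio after sequential 30 min room-temperature incubations.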

Chain of Tyrosine-protein phosphatase non-receptor type substrate 1 (Homo sapiens) + Leukocyte surface antigen CD47 (Homo sapiens) (P78324 whole entry, looked up, the tested form may be a part): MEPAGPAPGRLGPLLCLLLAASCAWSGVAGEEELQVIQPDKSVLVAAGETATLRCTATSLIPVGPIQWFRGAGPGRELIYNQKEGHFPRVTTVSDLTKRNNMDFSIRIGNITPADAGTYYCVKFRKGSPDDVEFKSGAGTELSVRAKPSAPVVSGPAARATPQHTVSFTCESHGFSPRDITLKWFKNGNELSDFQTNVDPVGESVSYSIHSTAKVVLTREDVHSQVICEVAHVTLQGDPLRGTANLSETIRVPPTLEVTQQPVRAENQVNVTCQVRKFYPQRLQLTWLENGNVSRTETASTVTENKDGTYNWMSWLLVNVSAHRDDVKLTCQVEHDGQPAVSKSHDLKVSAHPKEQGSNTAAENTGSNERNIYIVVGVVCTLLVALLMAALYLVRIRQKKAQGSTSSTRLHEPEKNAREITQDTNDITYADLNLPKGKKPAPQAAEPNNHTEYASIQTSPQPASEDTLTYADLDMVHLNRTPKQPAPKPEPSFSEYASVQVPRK
Chain of Tyrosine-protein phosphatase non-receptor type substrate 1 (Homo sapiens) + Leukocyte surface antigen CD47 (Homo sapiens) (Q08722 whole entry, looked up, the tested form may be a part): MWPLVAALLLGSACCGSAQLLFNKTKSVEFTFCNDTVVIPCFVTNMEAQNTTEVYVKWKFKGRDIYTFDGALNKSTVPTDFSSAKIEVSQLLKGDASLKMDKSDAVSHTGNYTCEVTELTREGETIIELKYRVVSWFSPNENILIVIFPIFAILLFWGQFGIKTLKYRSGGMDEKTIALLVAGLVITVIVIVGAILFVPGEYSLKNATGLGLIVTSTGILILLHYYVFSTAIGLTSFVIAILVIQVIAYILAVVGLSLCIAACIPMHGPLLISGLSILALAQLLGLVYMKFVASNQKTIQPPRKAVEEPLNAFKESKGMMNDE

Compound	Potency
O=C(O)C1=CCCNC1	inactive
CC(C)C[C@H](NC(=O)[C@H](O)[C@H](N)Cc1ccccc1)C(=O)O	inactive
Cc1nc2n(c(=O)c1CCN1CCC(c3noc4cc(F)ccc34)CC1)CCCC2O (stereo unspecified)	inactive
CC1CNCCN1S(=O)(=O)c1cccc2cnccc12 (stereo unspecified)	inactive
O=C(O)C1CCNCC1	inactive
NCCCCN	inactive
NC1(C(=O)O)CC1	inactive
CN1CC(O)C(O)C(O)C1CO (stereo unspecified)	inactive
CCCCCCCCCC(=O)NC(CN1CCOCC1)[C@H](O)c1ccccc1 (stereo partly specified)	inactive
CCCCCCN(CCCCCC)C(=O)Cc1c(-c2ccc(F)cc2)[nH]c2ccccc12	inactive
O=c1[nH]c2cc(Cl)ccc2c(O)c1-c1ccc(Oc2ccccc2)cc1	inactive
Cc1cccc(C(=O)NCN2CCN(c3ccccc3C#N)CC2)c1	inactive
O=c1[nH]c2ccccc2c2ccccc12	inactive
Cc1cc(Cn2cnc3c2C[C@@H](C(=O)O)N(C(=O)C(c2ccccc2)c2ccccc2)C3)ccc1N	inactive
NCCCNCCCCNCCCN	inactive
CC(C)[C@@H]1CC[C@@H](C)C[C@@H]1P(=O)(c1ccccc1)c1ccccc1	inactive
CCN(CC)CCOC(=O)c1cc(Cl)c(N)cc1OC	inactive
[N-]=[N+]=Nc1ccc(C(=O)CSC[C@H](NC(=O)CC[C@H](N)C(=O)O)C(=O)NCC(=O)O)cc1	inactive
Cc1ccccc1/C=C/C1=NCCN1	inactive

Compound	Potency
NC(N)=NC(N)=Nc1ccccc1	inactive
Cn1c(=O)c2c(nc(/C=C/c3cccc(Cl)c3)n2C)n(C)c1=O	inactive
Nc1ncnc2c1nc(Sc1ccc(Cl)cc1)n2[C@H]1OC2COP(=O)(O)O[C@@H]2C1O (stereo partly specified)	inactive
N[C@@H](Cc1ccc(O)c(I)c1)C(=O)O	inactive
CC(=O)NNC(=O)N1Cc2ccccc2Oc2ccc(Cl)cc21	inactive
NCC(O)c1ccc(O)c(O)c1 (stereo unspecified)	inactive
c1ccc(C2CN3CCSC3=N2)cc1 (stereo unspecified)	inactive
Cc1cc2c(cc1Cl)N(C(=O)Nc1ccnc3ccccc13)CC2	inactive
NCCNS(=O)(=O)c1cccc2c(Cl)cccc12	inactive
NC(N)=N[C@@H](CCC(=O)O)C(=O)O	inactive
O=C(OCCN1CCOCC1)C1(c2ccccc2)CCCCC1	inactive
CN(C)CCCc1cc(C(=O)Nc2ccc(-c3ccncc3)cc2)ccc1O	inactive
CC(=O)[C@H]1CCC2C3CC=C4C[C@@H](OS(=O)(=O)O)CC[C@]4(C)C3CC[C@@]21C (stereo partly specified)	inactive
N[C@H](C(=O)O)[C@H]1C[C@@H]1C(=O)O	inactive
Nc1ncnc2c1ncn2C1CCCO1 (stereo unspecified)	inactive
CNCCNS(=O)(=O)c1cccc2cnccc12	inactive
CSC(N)=NCCC[C@H](N)C(=O)O	inactive
CC(C)NC[C@H](O)COc1ccc(CC(N)=O)cc1	inactive
CSc1nc(N)c2ncn([C@@H]3O[C@H](COP(=O)(O)OP(=O)(O)O)C(O)[C@H]3O)c2n1 (stereo partly specified)	inactive
